# CYP2C19 inhib – human CYP2C19 inhibition; P33261; inhibition, % at 5 µM; CYP2C19 Supersomes, luciferin-H EGE luminescence, 30 min; 96,000 compounds, 21% hits;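 active means CYP2C19 inhibition above a set limit at 5 µM in the primary screen, cut at about 50% in these data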;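 further: plate controls were negative control wells for no effect and 2.5 mM tranylcypromine positive control for full effect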
# EphB4 antag – EphB4-ephrin-B2 interaction antagonism | inhibition, % at 7 µM | P54760 | 97,000 compounds, 0.15% hits | EphB4 LBD / TNYL-RAW-Alexa532 peptide, fluorescence polarization | AID 720;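 active means inhibition above the screen-wide mean inhibition plus 3 SD, cut at about 15% in these data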;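 further: 0% = DMSO wells and 100% = excess unlabeled TNYL-RAW peptide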
# CYP2C9 inhib – inhibitors of human CYP2C9. CYP2C9 Supersomes, luciferin-H conversion, luminescence. inhibition, % at 5 µM. 96,000 compounds, 20% hits;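 active means blocking of liver enzyme CYP2C9 beyond about 50% at 5 µM, limit read from the data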
# CYP2C19 activ – activators of human cytochrome P450 2C19; activation factor at 5 µM; P33261; recombinant CYP2C19, luciferin-H EGE luminescence; active compounds read high; 0 = fully inhibited enzyme, 1 = untreated enzyme; 96,000 tested, under 10 active;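 active means activation factor of at least 2 at 5 µM in the primary screen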;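 further: 0 = wells with 2.5 mM tranylcypromine and 1 = vehicle-only wells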
# CYP2C9 act – increases human cytochrome P450 2C9 activity; AID 1024; recombinant CYP2C9, luciferin-H conversion, luminescence; active compounds read high; factor 1 = untreated enzyme, 0 = blocked; activation factor at 5 µM; P11712; 96,000 compounds, 1.4% hits;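 active means activation factor of 2 or more for CYP2C9 at a 5 µM dose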;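 further: 0 = sulfaphenazole-blocked wells and 1 = vehicle-only wells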
# * marks the source's active call; other numbers are inactive results; nt = no result given. Most compounds without a hit are left out; they make up all but 27% or so of the library.
SMILES,CYP2C19 inhib,EphB4 antag,CYP2C9 inhib,CYP2C19 activ,CYP2C9 act
O=C(Cc1ccccc1)N/N=C/c1ccccc1Cl,57*,-2,23,0.4,0.8
CCOC(=O)c1c(C)nn(Cc2cccc(Cl)c2)c1N,24,1,90*,0.8,0.1
COc1ccc2c(C)cc(SCc3c(C)noc3C)nc2c1,50*,6,57*,0.5,0.4
CC(C)Cc1nc(SCC(=O)Nc2ccc(S(N)(=O)=O)cc2)n[nH]1,18,-3,21,0.8,0.8
COc1ccccc1NCC(O)Cn1c2ccccc2c2ccccc21 (stereo not given),69*,9,77*,0.3,0.2
CCc1ccc2[nH]c(=O)c(C(c3nnnn3Cc3ccco3)N3CCC(C)CC3)cc2c1 (stereo not given),60*,-5,38,0.4,0.6
O=C(O)C1CCCN1S(=O)(=O)c1ccc(Cl)c(Cl)c1 (stereo not given),13,-5,-61,0.9,1.6
Cc1nc2ccccc2n1CCc1nc2c3ccccc3nc(=S)n2[nH]1,13,-3,36,0.9,0.6
COc1ccc(-c2csc(NC(=O)c3nc(-c4ccccc4)oc3C)n2)cc1,31,-5,20,0.7,0.8
S=c1nc(-c2ccccc2)n(Cc2ccco2)c2c1CCCC2,5,-3,23,1,0.8
COc1ccc(OC)c(C2CC(=O)Nc3cc(OC)c(OC)c(OC)c32)c1 (stereo not given),27,-4,28,0.7,0.7
Cc1ccc(C(=O)C2=C(O)C(=O)N(CCCn3ccnc3)C2c2ccc(OC(C)C)cc2)o1 (stereo not given),20,4,57*,0.8,0.4
Cc1c(CN2CCCCC2)c(O)n(CCCO)c(=O)c1C#N,-15,-10,-21,1.1,1.2
O=C(CSc1ccc2nnc(-c3cccnc3)n2n1)NCc1ccco1,12,5,21,0.9,0.8
O=C(c1ccccc1)N(Cc1cccs1)C1CCS(=O)(=O)C1 (stereo not given),38,-1,-5,0.6,1
Cc1cccc2cc(CN(CC3CCCO3)C(=O)c3cnccn3)c(=O)[nH]c12 (stereo not given),4,0,34,1,0.7
COc1cccc(Sc2ccccc2CN(C)C)c1,72*,2,14,0.3,0.9
COc1cccc(NC(=O)CN2CCN(S(=O)(=O)c3ccc(C(C)C)cc3)CC2)c1,87*,-2,31,0.1,0.7
CCCCC(=O)Nc1sc2c(c1C(N)=O)CCC2,47,3,77*,0.5,0.2
CCOC(=O)CC1(C)NC(=O)c2c(C)sc(C(=O)OCC)c2N1 (stereo not given),36,2,23,0.6,0.8
CCN(CC)S(=O)(=O)c1ccc(C)c(NC(=O)COC(=O)c2ccc(C)c(S(=O)(=O)N3CCOCC3)c2)c1,92*,-3,96*,0.1,0
COc1ccc(CCN2CC(O)=C(c3nc4ccccc4c(=O)[nH]3)C2=N)cc1OC,69*,6,28,0.3,0.7
Cc1noc(/C=C/N(C)C)c1S(=O)(=O)N1CCCC(C(=O)NCc2cccs2)C1 (stereo not given),30,-3,68*,0.7,0.3
N#CC(Nc1ccccc1)c1ccccc1OCc1ccccc1 (stereo not given),86*,4,89*,0.1,0.1
COCCn1c(Sc2nc(C)cs2)nc2c1c(=O)[nH]c(=O)n2C,20,-5,13,0.8,0.9
SMILES,CYP2C19 inhib,EphB4 antag,CYP2C9 inhib,CYP2C19 activ,CYP2C9 act
O=S(=O)(NC1CC1)c1ccc(S(=O)(=O)N2CCCC(c3nc(-c4cccnc4)no3)C2)cc1 (stereo not given),70*,-10,59*,0.3,0.4
N/C(=N\OS(=O)(=O)c1cc(Cl)ccc1Cl)c1ccncc1,38,-2,48,0.6,0.5
O=C(NC1CCCCC1)c1noc2c1CCCCC2,94*,nt,20,0.1,0.8
O=c1c2ccccc2nc(SCc2nnc(-c3ccccc3Br)o2)n1Cc1ccco1,76*,3,94*,0.2,0.1
CCOC(=O)C1=C(C)Nc2ccccc2N=C1NC(=O)CCCN1C(=O)c2ccccc2C1=O,-12,7,20,1.1,0.8
CCOC(=O)n1c(=O)n(Cc2ccc(Cl)cc2Cl)c2ccccc21,63*,-11,19,0.4,0.8
CCc1ccccc1NC(=O)CN(c1cccc(OC)c1)S(C)(=O)=O,86*,-4,63*,0.1,0.4
O=c1[nH]c2ccccc2nc1C(F)(F)C(F)F,-5,-6,6,1.1,0.9
Cc1ccccc1Cn1c([N+](=O)[O-])cnc1C,12,-7,10,0.9,0.9

# Source: PubChem BioAssay (several laboratories)
